A selection: hits, their analogues and other compounds. The true share with any hit is near 3.9%.
CF NFkB inh: blocks PAF-induced NF-kB reporter in cystic fibrosis cells; inhibition, % at 5 µM; AID 588850; 360,000 compounds, 0.86% hits; KKLEB NF-kB-GFP reporter, GFP fluorescence overnight;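 active = at least 50% inhibition at 5 µM, scaled per plate between neutral and stimulator controls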;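 also: PAF is a Pseudomonas aeruginosa culture filtrate used as stimulus; plate controls were PAF-stimulated DMSO wells for no effect and unstimulated DMSO wells for full effect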
KKLEB cytotox: counter-screen for CF NF-kB inhibitors: cytotoxicity | activity change (cytotoxicity), % at 5 µM | 360,000 compounds, 0.36% hits | KKLEB CF airway cells viability, ATPlite luminescence, overnight; hits give low values; cells stimulated with P. aeruginosa culture filtrate;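 active = corrected activity change at or below -50% at 5 µM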
TROY signal inh: blocks TROY-dependent signaling in reporter cells. Q293 LMP1-TROYcd NF-kB luciferase reporter, 4 h. inhibition, % at 10 µM. 360,000 compounds, 0.98% hits. AID 1347056;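 active = compounds whose plate-normalised and pattern-corrected inhibition of the luciferase reporter signal at the single screening dose is 50% or more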
HIF-2a block: inhibitors of HIF-2a. 786-0 RCC cells HIF-2a reporter, luciferase luminescence, overnight. inhibition, % at 18.8 µM. 360,000 compounds, 0.72% hits. AID 624352;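 active = inhibition of the luminescence signal of 40% or more relative to plate controls, in a single-dose primary screen at 18.75 µM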
Peg3 prom inh-1: Peg3 promoter activity inhibition; HeLa PEG-Prom luciferase reporter, luminescence, overnight; inhibition, % at 20 µM; 360,000 compounds, 1.7% hits; AID 588405;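 active = inhibition of at least 50% at 20 µM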
TWEAK-Fn14 inh: blocks TWEAK-Fn14 interaction in a reporter cell assay; TWEAK-stimulated Fn14 reporter cells, luciferase luminescence, 8 h; inhibition, % at 10 µM; 360,000 compounds, 2% hits; in the data active = inhibition above about 50%
Peg3 prom inh-2: confirmation of Peg3 promoter inhibitors; shares compounds with Peg3 prom inh-1; HeLa PEG-Prom luciferase reporter, luminescence, overnight; inhibition, % at 20 µM; 1,300 compounds, 84% hits; AID 602417;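 active = at 20 µM dose, 40% or more inhibition averaged across four replicates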
* hit, by the source's call; . = no result given.

SMILES	CF NFkB inh	KKLEB cytotox	TROY signal inh	HIF-2a block	Peg3 prom inh-1	TWEAK-Fn14 inh	Peg3 prom inh-2
COC(=O)c1c(C)[nH]c(C(=O)COc2ccc3ccc(=O)oc3c2)c1C	-16	8	7	6	32	9	.
COc1ccccc1CCNC(=O)c1cc(-c2ccncc2)nc2ccc(Br)cc12	21	-9	11	24	60*	33	36
O=C(CCSc1nc2ccccc2s1)N/N=C/c1c(O)ccc2ccccc12	10	1	20	15	54*	14	59*
N/C(=N\OC(=O)c1cccc(C(F)(F)F)c1)c1cnccn1	-17	2	-87	-200	-170	-15	.
Cn1cccc1-c1cc(C(=O)N/N=C/c2cc(Br)ccc2O)[nH]n1	4	7	15	3	58*	-21	62*
O=C(NC(=S)Nc1nc2c(s1)CCCC2)c1ccc(C(=O)c2ccccc2)cc1	-3	-4	-31	-50	-38	25	.
COc1cc(Nc2c3ccccc3nc3ccccc23)cc(OC)c1OC	-96	5	-36	46*	107*	1	99*
CCCCCCC=C1CCC(CN2CCCC2)C1=O (stereo unspecified)	-12	-4	-8	-7	102*	26	77*
Cc1ccc(S(=O)(=O)NC23CC4CC(CC(C4)C2)C3)cc1	13	-10	13	14	-3	-4	.
COc1cccc(C(=O)N2CCC[C@H]2C(=O)N2CCC[C@H]2C(=O)N[C@H](C)c2ccccc2)c1	.	.	2	6	.	12	.
O=C(C(=O)N(Cc1ccccc1)Cc1ccccc1)c1c(-c2ccccc2)[nH]c2ccccc12	94*	-81*	17	-23	64*	52*	68*
CC(C)C[C@H]1CN([C@@H](Cc2ccc(O)cc2)CN2CCC[C@@H]2CN2C(=S)NC[C@@H]2Cc2ccccc2)C(=S)N1CC1CCCCCC1	3	-6	-3	-12	-8	27	.
CCCCC(=O)NC(c1ccccc1Cl)c1ccc2cccnc2c1O (stereo unspecified)	2	-11	7	13	58*	2	65*
CC1=NN(C(N)=S)C(=O)C1N=Nc1cccc(C)c1 (stereo unspecified)	-12	0	-46	-212	-167	-27	.
O=C(Nc1ccc(-c2cn3ccsc3n2)cc1)c1ccc(F)c(S(=O)(=O)N2CCOCC2)c1	-40	25	40	-78	80*	59*	96*
CN1CCN(C(=O)C2CCCCC2C(=O)O)CC1 (stereo unspecified)	-12	-13	7	9	9	-9	.
COc1ccc(NC(=O)CSc2nc(-c3ccc(C)cc3)cc(C(F)(F)F)c2C#N)cc1	-4	-25	-3	6	10	-25	.
C=CCc1cccc(/C=N/NC(=O)C(C)Nc2ccc(C)cc2)c1O (stereo unspecified)	45	-33	18	24	55*	11	41*
CN(C)CCNc1ncnc2c1ncn2[C@H]1CN(Cc2ccc(-c3ccccc3)cc2)C[C@@H](CO)O1	10	-5	14	-3	80*	12	75*
CC1(C)CC(=O)c2cc(C(=O)NNc3ccccc3)c(=O)n(-c3ccccc3)c2C1	-5	14	-4	18	-1	-11	.
C/C(=N\NC(=O)C(c1ccccc1)c1ccccc1)c1ccc(O)cc1	0	5	-19	18	21	4	.
Cn1c(=O)[nH]c(=O)c2[nH]c(CN3CCN(Cc4ccccc4)CC3)nc21	5	8	-1	12	10	0	.
CCC(C)NC(=O)c1c(N)n(/N=C/c2cccnc2)c2nc3ccccc3nc12 (stereo unspecified)	-2	-6	-15	-44	50*	51*	15
CN(C)CCNc1ccc2nnn3c4ccc(O)cc4c(=O)c1c23	-30	-17	-12	27	75*	-55	56*
O=C(NNC(=O)c1cccnc1SCc1cccc([N+](=O)[O-])c1)c1ccccn1	1	5	-6	17	55*	4	70*
SMILES	CF NFkB inh	KKLEB cytotox	TROY signal inh	HIF-2a block	Peg3 prom inh-1	TWEAK-Fn14 inh	Peg3 prom inh-2
c1cc(CN2CCN(C3CCCCCC3)CC2)ccn1	1	-7	9	20	7	14	.
COc1ccc(NS(=O)(=O)c2ccc3nc(COc4ccc5ccccc5c4)[nH]c3c2)cc1	-24	7	40	1	41	48	.
COc1ccc(Br)cc1C(=O)CCC(=O)OCC(=O)Nc1cc(C(N)=O)cc(C(N)=O)c1	9	-2	4	0	-7	-8	.
COc1ccc(-c2cc3nc4n(c(=O)c3s2)CCC4)cc1	-33	0	62*	15	59*	95*	32
COc1ccccc1NC(=O)C(C/C=C(/C)Cl)C(C)=O (stereo unspecified)	4	1	11	15	5	5	.
CC(O)[C@H](NC(=O)C1CCN(C(=O)[C@H](Cc2ccccc2)NC(=O)OC(C)(C)C)CC1)C(=O)O (stereo partly specified)	9	2	-9	12	4	5	.
Cc1cccc(/C=C2/Sc3ccc(C(=O)NCCN4CCCC4)cc3NC2=O)c1	14	-19	-3	5	94*	-10	100*
COCCCNC(=O)c1ccc(Cn2c(=O)c3ccccc3n(Cc3ccccc3C#N)c2=O)cc1	7	1	0	13	54*	1	57*
CCn1c2ccccc2c2cc([N+](=O)[O-])ccc21	2	11	-16	12	2	-2	.
CN(C)/N=C/c1ccc(OC(=O)c2cccc([N+](=O)[O-])c2)cc1	-7	1	-12	0	-7	-8	.
N/C(=N\OC(=O)c1ccccc1)c1ccccn1	-3	0	75*	-44	95*	96*	8
CC(C)(c1ccccc1)c1ccc(OCC(O)CNC2CCN(Cc3ccccc3)CC2)cc1 (stereo unspecified)	12	-22	21	6	107*	-69	99*
CCOC(=O)c1nn(C)c2[nH]c(=O)n(C)c(=O)c12	5	-3	-16	-2	-3	11	.
COc1cccc(C(=O)O/N=C(\N)c2ccccn2)c1	-12	-3	79*	-66	87*	101*	69*
COc1ccc(CCN(C(=S)Nc2ccccc2)C2CC(=O)N(c3ccccc3)C2=O)cc1 (stereo unspecified)	-7	1	2	-4	0	9	.
CCn1c(SCC(=O)NNC(=O)c2ccc(C)cc2)nnc1C(C)C	-3	1	1	6	6	-2	.
CCc1ccccc1N(CC)C(=O)C1CCN(c2ncnc3c2nc2n3CCCCC2)CC1	30	-20	10	24	56*	-13	37
Cc1ccc(S(=O)(=O)n2cc(C=O)c3ccccc32)cc1	-16	-4	36	20	30	27	.
Cc1cccc(-n2cc(-c3ccccc3)c3c(N4CCOCC4)ncnc32)c1	94*	-92*	35	27	69*	-19	82*
N/C(=N\OC(=O)c1ccc(Cl)cc1Cl)c1ccccn1	-12	-68*	80*	39	68*	100*	12

Compound activity deposited in PubChem BioAssay by Sanford-Burnham Center for Chemical Genomics.
